Laboratory results taken from PubChem BioAssay (NCI).
The panel holds about 79,000 compounds, 15% with a hit somewhere; the sample as a whole holds those more often. Activity calls are given as the source filed them. Rule as the data show it: active = growth inhibition above about 70%; inactive = the rest.

Legend:
[1] = NCI Yeast Anticancer Drug Screen. Data for the rad52 strain (AID 147);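 also: 0% = growth of vehicle-treated control cultures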; settings: S. cerevisiae rad52 mutant growth inhibition, hits give high values
Summary of the method: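 DNA repair-defective yeast; compound exposure; growth scored against vehicle controls.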

[2] = NCI Yeast Anticancer Drug Screen. Data for the rad50EPP+ strain (AID 151);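 also: 0% = growth of vehicle-treated control cultures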; settings: S. cerevisiae rad50 mutant strain, hits give high values
Summary of the method: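 rad50EPP+ yeast treated with test compounds. Readout: growth vs vehicle control.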

[3] = NCI Yeast Anticancer Drug Screen. Data for the mgt1 strain (AID 153); settings: S. cerevisiae mgt1 mutant growth inhibition, hits give high values
Summary of the method: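 Growth inhibition relative to vehicle controls was scored for the mgt1 yeast strain after compound exposure.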

[4] = NCI Yeast Anticancer Drug Screen. Data for the rad50 strain (AID 155);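 also: 0% = growth of vehicle-only cultures of the same strain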; settings: S. cerevisiae rad50 strain growth inhibition, hits give high values
Summary of the method: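 Cells are treated with compound, grown, and their growth is then scored against vehicle-only cultures of the same repair-deficient yeast strain.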

[5] = NCI Yeast Anticancer Drug Screen. Data for the mec2-1 strain (AID 157); settings: S. cerevisiae mec2-1 strain, hits give high values
Summary of the method: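 Growth inhibition is read against vehicle-treated controls after compound exposure of the mec2-1 yeast strain, which is defective in DNA damage repair or cell cycle control.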

[6] = NCI Yeast Anticancer Drug Screen. Data for the rad14 strain (AID 159);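 also: 0% = growth of vehicle-treated control cultures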; settings: S. cerevisiae rad14 strain growth inhibition, hits give high values
Summary of the method: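 Readout: yeast growth inhibition, referenced to vehicle-only cultures. Strain bears a defined alteration in DNA damage repair.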

[7] = NCI Yeast Anticancer Drug Screen. Data for the sgs1 mgt1 strain (AID 161);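 also: 0% = growth of cultures given vehicle only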; settings: S. cerevisiae sgs1 mgt1 strain, hits give high values
Summary of the method: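 Growth of a repair-deficient yeast mutant was monitored after compound treatment and expressed as inhibition relative to vehicle-treated cultures.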

[8] = NCI Yeast Anticancer Drug Screen. Data for the CLN2oe strain (AID 163);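 also: 0% = growth of vehicle-only control cultures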; settings: S. cerevisiae CLN2oe strain, hits give high values
Summary of the method: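 Compound-treated yeast; growth vs vehicle ctrl = % inhibition. Genetically altered strain (cell-cycle control).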

[9] = NCI Yeast Anticancer Drug Screen. Data for the cln2 rad14 strain (AID 165);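 also: 0% = growth equal to vehicle treated cultures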; settings: S. cerevisiae cln2 rad14 strain, hits give high values
Summary of the method: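 Growth inhibition, relative to vehicle-treated controls, is the read-out. The test organism is a yeast strain with defined genetic alterations, cln2 rad14.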

[10] = NCI Yeast Anticancer Drug Screen. Data for the bub3 strain (AID 167); settings: S. cerevisiae bub3 mutant strain, hits give high values
Summary of the method: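 Part of a panel of yeast mutants defective in DNA damage repair or cell cycle regulation. Each strain is grown with compound, and inhibition is calculated relative to solvent-treated cultures.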

[11] = NCI Yeast Anticancer Drug Screen. Data for the wt2 strain (AID 169);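 also: 0% = growth of vehicle-treated yeast cultures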; settings: S. cerevisiae wt2 strain growth inhibition, hits give high values
Summary of the method: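 Compound exposure of yeast; growth compared with vehicle controls; inhibition reported.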

[12] = NCI Yeast Anticancer Drug Screen. Data for the mlh1 strain (AID 171);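 also: 0% = growth of vehicle-treated control cultures of the same strain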; settings: S. cerevisiae mlh1 strain growth inhibition, hits give high values
Summary of the method: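 Compounds are applied to a genetically altered yeast strain, and its growth is compared with that of vehicle-treated cultures to give percent inhibition.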

[13] = NCI Yeast Anticancer Drug Screen. Data for the sgs1 strain (AID 173);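 also: 0% = growth of vehicle-only control cultures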; settings: S. cerevisiae sgs1 mutant, hits give high values
Summary of the method: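 Compounds applied to genetically altered yeast; growth compared with vehicle-treated cultures to give % inhibition.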

[14] = NCI Yeast Anticancer Drug Screen. Data for the mlh1 rad18 strain (AID 175); settings: S. cerevisiae mlh1 rad18 strain growth inhibition, hits give high values
Summary of the method: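 Cells of a genetically altered yeast strain, deficient in DNA damage repair, were treated with compound. Their growth was then compared with that of vehicle-treated cultures to give inhibition.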

[15] = at 5.0 µM (retest, dose inferred, filed as 0.5)
[16] = at 50.0 µM (retest, dose inferred, filed as 5.0)

Measured: growth inhibition

CC1=NOC(=O)/C1=C/c1ccc2c(c1)OCO2
active: [2]; at 100.0 µM 87% | [4]; at 50.0 µM 82.2% | [5]; [16] 83% | [5]; at 50.0 µM 78.6% | [10]; at 50.0 µM 70.5% | [14]; [16] 81%
inactive: [1]; at 1.2 µM 0% | [1]; at 3.7 µM 4% | [1]; at 11.0 µM 17% | [1]; at 33.0 µM 32% | [1]; at 100.0 µM 39% | [2]; at 1.2 µM 6% | [2]; at 3.7 µM 5% | [2]; at 11.0 µM 41% | [2]; at 33.0 µM 47% | [3]; at 1.2 µM -4% | [3]; at 3.7 µM 1% | [3]; at 11.0 µM 1% | [3]; at 33.0 µM -10% | [3]; at 100.0 µM 9% | [4]; at 1.2 µM 1% | [4]; at 3.7 µM 3% | [4]; [15] 0% | [4]; at 11.0 µM 26% | [4]; at 33.0 µM 49% | [4]; [16] 24% | [4]; at 100.0 µM 59% | [5]; at 1.2 µM 0% | [5]; at 3.7 µM -1% | [5]; [15] 13% | [5]; at 11.0 µM 10% | [5]; at 33.0 µM 12% | [5]; at 100.0 µM 28% | [6]; at 1.2 µM 2% | [6]; at 3.7 µM 2% | [6]; at 11.0 µM 7% | [6]; at 33.0 µM 11% | [6]; at 100.0 µM 29% | [7]; [15] 23% | [7]; [16] 58% | [7]; at 50.0 µM 65.5% | [8]; at 1.2 µM -5% | [8]; at 3.7 µM 3% | [8]; at 11.0 µM 9% | [8]; at 33.0 µM 15% | [8]; at 100.0 µM 9% | [9]; [15] 2% | [9]; [16] 51% | [9]; at 50.0 µM 20.4% | [10]; at 1.2 µM -5% | [10]; at 3.7 µM -1% | [10]; [15] 19% | [10]; at 11.0 µM 3% | [10]; at 33.0 µM 3% | [10]; [16] 30% | [10]; at 100.0 µM 18% | [11]; at 1.2 µM 2% | [11]; at 3.7 µM 0% | [11]; at 11.0 µM 8% | [11]; at 33.0 µM 12% | [11]; at 100.0 µM 13% | [12]; at 1.2 µM 3% | [12]; at 3.7 µM 1% | [12]; at 11.0 µM 6% | [12]; at 33.0 µM 20% | [12]; at 100.0 µM 26% | [13]; at 1.2 µM 1% | [13]; at 3.7 µM 1% | [13]; at 11.0 µM 10% | [13]; at 33.0 µM 19% | [13]; at 100.0 µM 23% | [14]; [15] 23% | [14]; at 50.0 µM 48.6%
